Records with an inconclusive call do not appear. The source made the active and inactive calls. Rule for the calls: active = hit-call score of the fitted dose curve at least 0.9, where 1 is the maximum; inconclusive = response in the unintended direction; inactive = score below 0.9.
target: human Peroxisome Proliferator-activated Receptor alpha (PPARa), PPARA (gene 5465) (UniProt Q07869); test: ATG_PPARa_TRANS: Attagene TRANS-FACTORIAL HepG2 Assay for human Peroxisome Proliferator-activated Receptor alpha (PPARa) (AID 2283001);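 for AC50: potency for gain of reporter signal over DMSO so agonist or activator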
How it was run: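 Gain-of-signal endpoint: reporter mRNA induction relative to DMSO, detected by fluorescent RT-PCR and capillary electrophoresis. HepG2 cells transiently carried GAL4-UAS-driven reporter units plus NR-Gal4 fusion; exposure lasted 24 h.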

Chain of human Peroxisome Proliferator-activated Receptor alpha (PPARa), PPARA (gene 5465) (Q07869 whole entry, looked up, the tested form may be a part): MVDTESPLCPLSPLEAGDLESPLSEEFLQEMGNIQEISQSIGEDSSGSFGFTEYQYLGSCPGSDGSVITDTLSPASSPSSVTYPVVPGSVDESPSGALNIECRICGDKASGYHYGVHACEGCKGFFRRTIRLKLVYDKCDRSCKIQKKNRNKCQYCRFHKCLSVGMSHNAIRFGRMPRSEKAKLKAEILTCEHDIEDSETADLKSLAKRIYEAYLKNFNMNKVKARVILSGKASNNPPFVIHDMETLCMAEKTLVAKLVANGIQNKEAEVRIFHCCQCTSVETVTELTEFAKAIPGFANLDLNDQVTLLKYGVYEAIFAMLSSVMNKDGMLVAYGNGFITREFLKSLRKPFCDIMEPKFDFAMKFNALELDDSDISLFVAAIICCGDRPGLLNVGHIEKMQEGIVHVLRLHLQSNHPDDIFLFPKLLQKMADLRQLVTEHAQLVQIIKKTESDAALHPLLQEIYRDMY

Row | Structure (SMILES) | outcome | AC50
1 | Nc1ccc(Cl)c(N)c1 | inactive | 
2 | O=C(Nc1ccccc1)c1cc(Cl)ccc1O | inactive | 
3 | CC1=CCC2CC1C2(C)C (stereo not given) | inactive | 
4 | Cc1c(C(=O)c2c[nH]n(C)c2=O)ccc(S(C)(=O)=O)c1C1=NOCC1 | inactive | 
5 | CC1(C)CCC[C@]2(C)[C@H]3CC(=O)O[C@]3(C)CC[C@@H]12 | inactive | 
6 | CC(C)COC(=O)CC(C(=O)OCC(C)C)S(=O)(=O)O (stereo not given) | inactive | 
7 | Nc1ccnc(=O)[nH]1 | inactive | 
8 | CC(=O)CCC1=C(C)CCCC1(C)C | inactive | 
9 | [Cl][Sc]([Cl])[Cl] | inactive | 
10 | CCN(CC)c1cccc(C)c1 | inactive | 
11 | CCc1cccc(C)c1N | inactive | 
12 | COc1ccc(-c2coc3cc(O)cc(O)c3c2=O)cc1 |  | 7.31 µM (active)
13 | C=CCNCC=C | inactive | 
14 | CCOC(=O)OC(=O)OCC | inactive | 
15 | CC(=O)c1ccc(S(=O)(=O)NC(=O)NC2CCCCC2)cc1 | inactive | 
16 | CCCCCCCC(=O)OCC(COC(=O)CCCCCCC)OC(=O)CCCCCCC | inactive | 
17 | CC(=O)C(C)C | inactive | 
18 | CC=CC(=O)OCC(C)C | inactive | 

Row | Structure (SMILES) | outcome | AC50
19 | CCCCCCCOC(=O)c1ccc(O)cc1 | inactive | 
20 | CC1C(C)(C)C2=C(C(=O)CCC2)C1(C)C (stereo not given) | inactive | 
21 | CCOC(=O)c1ccccc1C | inactive | 
22 | CC(=O)OC/C=C(/C)CCC=C(C)C | inactive | 
23 | CC1(C)C(=O)N(CO)C(=O)N1CO | inactive | 
24 | CCCCCCCCCCCCCC(=O)OC(C)C | inactive | 
25 | CN(C)Cc1cc(CN(C)C)c(O)c(CN(C)C)c1 | inactive | 
26 | C=C[Si](OCCOC)(OCCOC)OCCOC | inactive | 
27 | CCOC(=O)[C@H](O)[C@@H](O)C(=O)OCC | inactive | 
28 | CC(C)=CCCC(C)=CC#N | inactive | 
29 | C=C(C)[C@@H]1CC=C(C)CC1 | inactive | 
30 | CC(=O)OCC=C(C)C | inactive | 
31 | O=S(=O)(O)c1ccc(N=Nc2c(O)ccc3ccccc23)cc1 | inactive | 
32 | CCCCC(CC)COC(=O)/C=C/c1ccc(OC)cc1 (stereo not given) | inactive | 
33 | CC1=CC(C)C(C=O)CC1 (stereo not given) | inactive | 
34 | CN(C)c1ccc2nc3ccc(=[N+](C)C)cc-3sc2c1 | inactive | 
35 | CC(C)c1ccc2ncccc2c1 | inactive | 
36 | O=C1CCCCC1C1CCCCC1 (stereo not given) | inactive | 

target: human Retinoic Acid Receptor beta (RARb), RARB (gene 5915) (UniProt P10826); test: ATG_RARb_TRANS: Attagene TRANS-FACTORIAL HepG2 Assay for human Retinoic Acid Receptor beta (AID 2283004)
How it was run: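 Fluorescent capillary-electrophoresis detection of GAL4-UAS reporter mRNA defines the endpoint, with induction over DMSO-treated wells scored as activity. Transiently transfected human hepatoma HepG2 cells expressing exogenous NR–Gal4 proteins are exposed to test chemicals for 24 h.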

Chain of human Retinoic Acid Receptor beta (RARb), RARB (gene 5915) (P10826 whole entry, looked up, the tested form may be a part): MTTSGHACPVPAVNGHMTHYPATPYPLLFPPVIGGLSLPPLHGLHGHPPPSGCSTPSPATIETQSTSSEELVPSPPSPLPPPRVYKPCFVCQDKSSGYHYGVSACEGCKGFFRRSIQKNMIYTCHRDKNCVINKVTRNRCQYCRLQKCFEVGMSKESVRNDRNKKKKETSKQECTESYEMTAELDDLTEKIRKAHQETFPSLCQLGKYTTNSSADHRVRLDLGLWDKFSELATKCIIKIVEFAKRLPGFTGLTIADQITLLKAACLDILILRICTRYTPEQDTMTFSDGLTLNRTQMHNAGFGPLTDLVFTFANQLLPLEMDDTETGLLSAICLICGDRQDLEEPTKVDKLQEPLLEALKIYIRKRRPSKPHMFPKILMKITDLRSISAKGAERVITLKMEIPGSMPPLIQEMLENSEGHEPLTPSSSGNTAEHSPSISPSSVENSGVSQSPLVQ

Row | Structure (SMILES) | outcome
37 | O=C(Nc1ccccc1)c1cc(Cl)ccc1O | inactive
38 | CC1=CCC2CC1C2(C)C (stereo not given) | inactive
39 | CC(C)COC(=O)CC(C(=O)OCC(C)C)S(=O)(=O)O (stereo not given) | inactive
40 | CC(=O)CCC1=C(C)CCCC1(C)C | inactive
41 | CCc1cccc(C)c1N | inactive
42 | C=CCNCC=C | inactive
43 | CC=CC(=O)OCC(C)C | inactive
44 | CC1(C)C(=O)N(CO)C(=O)N1CO | inactive
45 | CN(C)Cc1cc(CN(C)C)c(O)c(CN(C)C)c1 | inactive
46 | C=C[Si](OCCOC)(OCCOC)OCCOC | inactive
47 | CCOC(=O)[C@H](O)[C@@H](O)C(=O)OCC | inactive
48 | CC(C)=CCCC(C)=CC#N | inactive
49 | O=S(=O)(O)c1ccc(N=Nc2c(O)ccc3ccccc23)cc1 | inactive
50 | O=C1CCCCC1C1CCCCC1 (stereo not given) | inactive

Reference: PubChem BioAssay (EPA / NIEHS)
